The panel holds about 79,000 compounds, 15% with a hit somewhere; the sample as a whole holds those more often. The source made the active and inactive calls. No stated cut-off is given here; in the data, active means growth inhibition above about 70%; inactive means the rest.
Tests used:
[1] = NCI Yeast Anticancer Drug Screen. Data for the rad52 strain (AID 147);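 further: 0% = growth of vehicle-treated control cultures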; conditions: S. cerevisiae rad52 mutant growth inhibition, active compounds read high
Method in brief: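 Genetically altered yeast (DNA damage repair defect) treated with compound; inhibition calculated relative to vehicle.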

[2] = NCI Yeast Anticancer Drug Screen. Data for the wt1 strain (AID 149);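 further: 0% = growth of vehicle-treated wt1 cultures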; conditions: S. cerevisiae wt1 strain (SPY 50644) growth inhibition, active compounds read high
Method in brief: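 Readout: yeast growth inhibition, normalised to vehicle controls, in the wt1 strain exposed to test compounds.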

[3] = NCI Yeast Anticancer Drug Screen. Data for the rad50EPP+ strain (AID 151);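 further: 0% = growth of vehicle-treated control cultures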; conditions: S. cerevisiae rad50 mutant strain, active compounds read high
Method in brief: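 Strain rad50EPP+; compound exposure; % growth inhibition vs vehicle.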

[4] = NCI Yeast Anticancer Drug Screen. Data for the mgt1 strain (AID 153); conditions: S. cerevisiae mgt1 mutant growth inhibition, active compounds read high
Method in brief: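 Read-out: yeast growth inhibition vs vehicle control. Strain mgt1, drawn from a panel altered in DNA damage repair or cell cycle control.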

[5] = NCI Yeast Anticancer Drug Screen. Data for the rad50 strain (AID 155);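 further: 0% = growth of vehicle-only cultures of the same strain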; conditions: S. cerevisiae rad50 strain growth inhibition, active compounds read high
Method in brief: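 Compounds were tested on a yeast strain with an engineered DNA damage repair alteration; the reported value is growth inhibition normalised to vehicle treatment.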

[6] = NCI Yeast Anticancer Drug Screen. Data for the mec2-1 strain (AID 157); conditions: S. cerevisiae mec2-1 strain, active compounds read high
Method in brief: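 Cells of the genetically defined mec2-1 yeast strain are incubated with test compound. Inhibition of growth is calculated against vehicle-treated controls.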

[7] = NCI Yeast Anticancer Drug Screen. Data for the rad14 strain (AID 159);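 further: 0% = growth of vehicle-treated control cultures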; conditions: S. cerevisiae rad14 strain growth inhibition, active compounds read high
Method in brief: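 Compound-treated yeast with a defined DNA-repair lesion; growth inhibition normalised to vehicle-treated cultures.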

[8] = NCI Yeast Anticancer Drug Screen. Data for the sgs1 mgt1 strain (AID 161);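 further: 0% = growth of cultures given vehicle only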; conditions: S. cerevisiae sgs1 mgt1 strain, active compounds read high
Method in brief: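 Mutant yeast exposed to compound; growth scored against vehicle-only wells.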

[9] = NCI Yeast Anticancer Drug Screen. Data for the CLN2oe strain (AID 163);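 further: 0% = growth of vehicle-only control cultures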; conditions: S. cerevisiae CLN2oe strain, active compounds read high
Method in brief: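 Strain altered in cell-cycle control, incubated with compound; growth compared to solvent-treated controls.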

[10] = NCI Yeast Anticancer Drug Screen. Data for the cln2 rad14 strain (AID 165);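 further: 0% = growth equal to vehicle treated cultures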; conditions: S. cerevisiae cln2 rad14 strain, active compounds read high
Method in brief: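 The screen exposed genetically defined yeast (cln2 rad14) to test compounds and scored growth inhibition relative to vehicle-treated controls.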

[11] = NCI Yeast Anticancer Drug Screen. Data for the bub3 strain (AID 167); conditions: S. cerevisiae bub3 mutant strain, active compounds read high
Method in brief: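 Growth of a checkpoint-deficient yeast mutant is measured after compound exposure. Values represent inhibition relative to vehicle.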

[12] = NCI Yeast Anticancer Drug Screen. Data for the wt2 strain (AID 169);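 further: 0% = growth of vehicle-treated yeast cultures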; conditions: S. cerevisiae wt2 strain growth inhibition, active compounds read high
Method in brief: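 Steps: yeast strain treated with compound; growth recorded; inhibition calculated relative to cultures given vehicle alone.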

[13] = NCI Yeast Anticancer Drug Screen. Data for the mlh1 strain (AID 171);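 further: 0% = growth of vehicle-treated control cultures of the same strain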; conditions: S. cerevisiae mlh1 strain growth inhibition, active compounds read high
Method in brief: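 Yeast screen: mutant strain plus compound, growth scored against vehicle control wells.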

[14] = NCI Yeast Anticancer Drug Screen. Data for the sgs1 strain (AID 173);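 further: 0% = growth of vehicle-only control cultures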; conditions: S. cerevisiae sgs1 mutant, active compounds read high
Method in brief: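 Inhibition of yeast growth served as the measure. The mutant strain was treated with each compound, and growth was normalised to cultures receiving vehicle alone.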

[15] = NCI Yeast Anticancer Drug Screen. Data for the mlh1 rad18 strain (AID 175); conditions: S. cerevisiae mlh1 rad18 strain growth inhibition, active compounds read high
Method in brief: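 Compound-treated yeast growth, normalised to vehicle controls. Strain bears defined DNA repair mutations.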

[16] = NCI Yeast Anticancer Drug Screen. Data for the rad18 strain (AID 177); conditions: S. cerevisiae rad18 mutant growth inhibition, active compounds read high
Method in brief: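 Inhibition values reflect reduced yeast growth compared with vehicle-treated controls, using a strain engineered with a DNA damage repair defect.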

[17] = at 5.0 µM (retest, dose inferred, filed as 0.5)
[18] = at 50.0 µM (retest, dose inferred, filed as 5.0)

Measured: growth inhibition

COc1cc(C2C3=C(COC3=O)Oc3cc4c(cc32)OCO4)ccc1O (stereo unspecified)
active: [1]; at 100.0 µM 72% | [5]; [17] 95% | [5]; [18] 95% | [5]; at 100.0 µM 73% | [8]; [17] 77% | [8]; [18] 77% | [15]; at 50.0 µM 78% | [16]; at 100.0 µM 80%
inactive: [1]; at 1.2 µM -1% | [1]; at 3.7 µM 2% | [1]; at 11.0 µM 7% | [1]; at 33.0 µM 34% | [2]; at 1.2 µM -2% | [2]; at 3.7 µM -7% | [2]; at 11.0 µM -5% | [2]; at 33.0 µM -5% | [2]; at 100.0 µM 31% | [3]; at 1.2 µM -3% | [3]; at 3.7 µM 0% | [3]; at 11.0 µM -3% | [3]; at 33.0 µM 4% | [3]; at 100.0 µM 15% | [4]; at 1.2 µM -1% | [4]; at 3.7 µM 1% | [4]; at 11.0 µM 0% | [4]; at 33.0 µM -5% | [4]; at 100.0 µM 30% | [5]; at 1.2 µM 0% | [5]; at 3.7 µM 5% | [5]; at 11.0 µM -10% | [5]; at 33.0 µM 35% | [5]; at 50.0 µM 55.9% | [6]; at 1.2 µM -3% | [6]; at 3.7 µM -2% | [6]; [17] -10% | [6]; at 11.0 µM -3% | [6]; at 33.0 µM -4% | [6]; [18] -10% | [6]; at 50.0 µM 32.2% | [6]; at 100.0 µM 33% | [7]; at 1.2 µM 1% | [7]; at 3.7 µM -1% | [7]; at 11.0 µM -6% | [7]; at 33.0 µM -8% | [7]; at 100.0 µM -20% | [8]; at 50.0 µM 22.4% | [9]; at 1.2 µM 0% | [9]; at 3.7 µM 8% | [9]; at 11.0 µM -1% | [9]; at 33.0 µM -2% | [9]; at 100.0 µM 24% | [10]; [17] 43% | [10]; [18] 43% | [10]; at 50.0 µM 34.2% | [11]; at 1.2 µM -2% | [11]; at 3.7 µM 1% | [11]; [17] -4% | [11]; at 11.0 µM 12% | [11]; at 33.0 µM 5% | [11]; [18] -4% | [11]; at 50.0 µM 29.3% | [11]; at 100.0 µM 32% | [12]; at 1.2 µM -2% | [12]; at 3.7 µM -4% | [12]; at 11.0 µM -5% | [12]; at 33.0 µM -1% | [12]; at 100.0 µM 42% | [13]; at 1.2 µM -1% | [13]; at 3.7 µM -5% | [13]; at 11.0 µM -4% | [13]; at 33.0 µM 8% | [13]; at 100.0 µM 0% | [14]; at 1.2 µM -4% | [14]; at 3.7 µM -6% | [14]; at 11.0 µM -6% | [14]; at 33.0 µM 14% | [14]; at 100.0 µM 59% | [15]; [17] 45% | [15]; [18] 45% | [16]; at 1.2 µM 2% | [16]; at 3.7 µM -6% | [16]; at 11.0 µM 3% | [16]; at 33.0 µM 32%

Cc1ccc(NN(NC(=O)OC(C)C)C(=O)OC(C)C)cc1
active: [15]; at 50.0 µM 78.8%
inactive: [1]; at 1.2 µM -2% | [1]; at 3.7 µM -2% | [1]; at 11.0 µM 0% | [1]; at 33.0 µM 8% | [1]; at 100.0 µM 17% | [2]; at 1.2 µM 2% | [2]; at 3.7 µM 7% | [2]; at 11.0 µM 4% | [2]; at 33.0 µM 7% | [2]; at 100.0 µM 11% | [3]; at 1.2 µM 5% | [3]; at 3.7 µM 13% | [3]; at 11.0 µM 25% | [3]; at 33.0 µM 50% | [3]; at 100.0 µM 64% | [4]; at 1.2 µM 0% | [4]; at 3.7 µM -3% | [4]; at 11.0 µM 1% | [4]; at 33.0 µM 14% | [4]; at 100.0 µM 13% | [5]; at 1.2 µM -1% | [5]; at 3.7 µM 0% | [5]; [17] 3% | [5]; at 11.0 µM -1% | [5]; at 33.0 µM 8% | [5]; [18] 35% | [5]; at 50.0 µM 23.1% | [5]; at 100.0 µM 13% | [6]; at 1.2 µM 3% | [6]; at 3.7 µM 5% | [6]; [17] 1% | [6]; at 11.0 µM 8% | [6]; at 33.0 µM 13% | [6]; [18] 5% | [6]; at 50.0 µM 6.1% | [6]; at 100.0 µM 15% | [7]; at 1.2 µM -2% | [7]; at 3.7 µM -1% | [7]; at 11.0 µM -1% | [7]; at 33.0 µM 1% | [7]; at 100.0 µM 8% | [8]; [17] 15% | [8]; [18] 19% | [8]; at 50.0 µM 29.6% | [9]; at 1.2 µM -3% | [9]; at 3.7 µM -11% | [9]; at 11.0 µM -5% | [9]; at 33.0 µM 1% | [9]; at 100.0 µM 5% | [10]; [17] 14% | [10]; [18] 27% | [10]; at 50.0 µM 28.6% | [11]; at 1.2 µM -5% | [11]; at 3.7 µM -3% | [11]; [17] 17% | [11]; at 11.0 µM -1% | [11]; at 33.0 µM 6% | [11]; [18] 38% | [11]; at 50.0 µM 2.1% | [11]; at 100.0 µM 17% | [12]; at 1.2 µM -1% | [12]; at 3.7 µM -1% | [12]; at 11.0 µM 0% | [12]; at 33.0 µM 7% | [12]; at 100.0 µM 11% | [13]; at 1.2 µM 0% | [13]; at 3.7 µM 2% | [13]; at 11.0 µM 5% | [13]; at 33.0 µM 7% | [13]; at 100.0 µM 8% | [14]; at 1.2 µM 1% | [14]; at 3.7 µM 1% | [14]; at 11.0 µM 5% | [14]; at 33.0 µM 14% | [14]; at 100.0 µM 15% | [15]; [17] 16% | [15]; [18] 62% | [16]; at 1.2 µM -3% | [16]; at 3.7 µM -4% | [16]; at 11.0 µM 1% | [16]; at 33.0 µM 12% | [16]; at 100.0 µM 21%

Reference: PubChem BioAssay (NCI)
